These results are taken from the antibiotic and cytotoxicity screens of Wong et al. (2023).

The campaign covered roughly 39,000 compounds. About 3,300 (8.5%) were called active. This is one part of a sample in which actives are shown more often than they occur.

The test system of this assay is HepG2. Briefly: cytotoxicity call (relative viability < 0.9). The following applies: 10 µM.
Take `Nc1nc(Nc2ccccc2)nc2c1ncn2[C@@H]1O[C@H](CO)[C@@H](O)[C@H]1O`: the cytotoxicity call was “inactive”.
With `Cn1cnc(S(=O)(=O)N2C[C@@H](O)COC[C@@H]3O[C@@H](CC(=O)NCc4cccc(F)c4)CC[C@H]32)c1` the entry was “inactive”.
With `C[C@H](CO)N1C[C@H](C)[C@@H](CN(C)S(=O)(=O)c2cn(C)cn2)Oc2ccc(NC(=O)CCN3CCOCC3)cc2C1=O`, the cytotoxicity call was “inactive”.
For `COc1ccc(S(=O)(=O)N(C)C[C@H]2Oc3c(NC(=O)Nc4cccc5ccccc45)cccc3C(=O)N([C@@H](C)CO)C[C@@H]2C)cc1`, the cytotoxicity call was “active”.
With `C[C@H](CO)N1C[C@H](C)[C@H](CN(C)C(=O)Nc2cccc3ccccc23)Oc2ccc(NC(=O)Nc3cccc4ccccc34)cc2C1=O` the entry was “active”.
The result for `C[C@@H]1CN([C@@H](C)CO)C(=O)Cc2cc(NC(=O)CCN3CCOCC3)ccc2O[C@H]1CN(C)C(=O)Nc1ccc2c(c1)OCO2` reads “inactive”; that for `Cc1ccc(N2CC[C@@H](CN)C2)cc1`, “inactive”.
Consider `CO[C@H]1CN(C)C(=O)c2ccc(NS(=O)(=O)c3cn(C)cn3)cc2OC[C@@H](C)N(Cc2cccc(F)c2)C[C@@H]1C`, for which the cytotoxicity call was “inactive”.
With `C=C1CC2C3C=C(C)C4=CC(=O)CCC4(C)C3CCC2(C)C1(OC(C)=O)C(C)=O` (stereo unspecified) the entry was “inactive”; with `C[C@H]1CCCCO[C@@H](CN(C)C(=O)Nc2cccc3ccccc23)[C@@H](C)CN([C@@H](C)CO)C(=O)c2cc(NS(=O)(=O)c3cccs3)ccc2O1`, “inactive”.
As to `COc1ccc([C@@H]([C@H](Cc2ccccc2)OC(C)=O)N2C[C@@H]3C(=NO[C@H]3[C@@H](OC(C)=O)c3ccccc3)[C@@H]2Cc2ccccc2)cc1`, the cytotoxicity call is “inactive”.
Turning to `C[C@H](CO)N1C[C@H](C)[C@@H](CN(C)S(C)(=O)=O)Oc2ccc(NC(=O)CCC(F)(F)F)cc2CC1=O`, the cytotoxicity call was “inactive”.
With `COc1ccc(NC(=O)Nc2cccc3c2O[C@@H](CN(C)C(=O)Nc2ccc(C(F)(F)F)cc2)[C@@H](C)CN([C@@H](C)CO)C3=O)cc1` the entry was “inactive”.
Consider `COc1ccc2nc3ccc(Cl)cc3c(SCCCN)c2c1`, for which the cytotoxicity call is “inactive”.
As for `C[C@H](CO)N1C[C@H](C)[C@@H](CN(C)C(=O)Nc2ccc3c(c2)OCO3)Oc2ncc(-c3ccncc3)cc2C1=O`, the cytotoxicity call is “inactive”.
The result for `C[C@H]1CCCCO[C@@H](CN(C)S(=O)(=O)c2ccc(F)cc2)[C@@H](C)CN([C@@H](C)CO)C(=O)c2cc(NC(=O)CCC(F)(F)F)ccc2O1` reads “inactive”.
For `C[C@H](CO)N1C[C@H](C)[C@@H](CN(C)Cc2ccc(Oc3ccccc3)cc2)Oc2ccc(NC(=O)Nc3ccc4c(c3)OCO4)cc2CC1=O`, the cytotoxicity call was “inactive”.
With `C[C@@H]1CCCCO[C@H](CN(C)Cc2ccc(C(F)(F)F)cc2)[C@@H](C)CN([C@H](C)CO)C(=O)c2cc(NS(=O)(=O)c3ccccc3)ccc2O1` the entry was “inactive”.
